Sampled rows, rich in hits. Any-hit rate of the full collection: about 7%.
rCAG RNA binder = molecules binding r(CAG) RNA repeats | r(CAG) RNA repeat, TO-PRO-1 dye displacement fluorescence | inhibition, % at 3 µM | hit rate 1.3% among 370,000 | AID 651821;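 active = inhibition above the plate cutoff, the mean of all test compounds on that plate plus 3 SD, cut at about 35% in these data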;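 note: 0% = DMSO alone and 100% = 100 µM mitoxantrone as full dye displacement; higher means more dye released from RNA so lower well fluorescence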
ADAM10 inh = inhibits human ADAM10 | O14672 | recombinant ADAM10, EDANS/DABCYL FRET peptide cleavage, 3 h | inhibition, % at 7 µM | hit rate 0.62% among 370,000;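 active = inhibition above a per-campaign cutoff equal to the mean of compounds falling between control-based bounds plus 3 SD, cut at about 20% in these data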;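 note: 0% = DMSO wells while the 100% control is not disclosed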
AHR act = human AHR activation; P35869; AHR-responsive luciferase reporter cells, luminescence; activation, % at 5 µM; hit rate 2.5% among 320,000; in the data active = activation above about 47%;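 note: 0% = vehicle wells and 100% = reference agonist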
Target sequence (P35869 whole entry, looked up): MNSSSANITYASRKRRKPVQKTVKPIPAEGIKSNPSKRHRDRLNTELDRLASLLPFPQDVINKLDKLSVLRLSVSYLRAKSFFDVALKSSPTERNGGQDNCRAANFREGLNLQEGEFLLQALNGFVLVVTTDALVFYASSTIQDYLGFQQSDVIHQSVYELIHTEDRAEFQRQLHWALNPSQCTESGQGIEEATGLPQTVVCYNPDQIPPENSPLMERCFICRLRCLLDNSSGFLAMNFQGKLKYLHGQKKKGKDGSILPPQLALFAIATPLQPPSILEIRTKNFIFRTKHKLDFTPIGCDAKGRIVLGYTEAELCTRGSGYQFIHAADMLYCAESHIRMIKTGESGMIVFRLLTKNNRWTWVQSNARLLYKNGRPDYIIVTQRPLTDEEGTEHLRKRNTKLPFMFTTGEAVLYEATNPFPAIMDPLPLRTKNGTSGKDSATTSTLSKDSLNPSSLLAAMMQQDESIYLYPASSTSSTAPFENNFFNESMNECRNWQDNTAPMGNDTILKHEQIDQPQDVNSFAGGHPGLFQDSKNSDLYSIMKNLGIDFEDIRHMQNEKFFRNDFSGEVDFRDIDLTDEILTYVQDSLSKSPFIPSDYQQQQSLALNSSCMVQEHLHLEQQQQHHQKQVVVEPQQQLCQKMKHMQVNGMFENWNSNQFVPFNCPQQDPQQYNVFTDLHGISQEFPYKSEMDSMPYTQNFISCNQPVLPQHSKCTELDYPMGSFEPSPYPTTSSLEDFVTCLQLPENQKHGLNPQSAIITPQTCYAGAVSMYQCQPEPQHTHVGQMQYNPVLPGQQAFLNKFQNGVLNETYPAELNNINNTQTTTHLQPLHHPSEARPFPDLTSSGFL
proKLK7 act = activates the human kallikrein-7 zymogen; P49862; purified proKLK7, EDANS-DABCYL substrate fluorescence; 100% is mature enzyme control, 0% vehicle; activation, % at 7 µM; hit rate 0.9% among 370,000;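 active = activation above the mean of all tested compounds plus 3 SD, computed per campaign excluding outliers beyond control limits, cut at about 13% in these data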
ADAM17 inh = ADAM17 inhibition, QFRET primary screen | recombinant ADAM17, EDANS/DABCYL FRET peptide cleavage | inhibition, % at 6.95 µM | hit rate 0.83% among 370,000 | AID 720648;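 active = inhibition above the mean of compounds lying between control limits plus 3 SD, set per campaign, cut at about 8.5% in these data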;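 note: 0% = DMSO-only wells as the low control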
NR3A LBD binder = modulates the human NR3A ligand-binding domain; Tm shift relative to glycine control, % at 25 µM; NR3A LBD differential scanning fluorimetry, Tm shift; 0% = protein alone, 100% = glycine-bound protein; hit rate 2.5% among 340,000;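 active = melting temperature shift of at least 10% of the positive control shift, at one fixed dose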
ADAM10 confirm = confirmation of inhibitors of human ADAM10. shares compounds with ADAM10 inh. ADAM10 QFRET peptide cleavage, EDANS fluorescence. inhibition, % at 6.95 µM. hit rate 1% among 2,100;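 active = inhibition above about 20% chosen separately for each screening run, limit read from the data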;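 note: 0% = DMSO wells and 100% = marimastat wells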
ADAM17 ctr = ADAM17 inhibition, counter-screen for ADAM10 exosite hits | inhibition, % at 6.95 µM | ADAM17 QFRET peptide cleavage, EDANS fluorescence | hit rate 0.5% among 2,100 | AID 743214 | shares compounds with ADAM10 inh;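 active = mean triplicate inhibition above the solvent-only control wells' mean plus 3 SD, cut at about 12% in these data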;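 note: 0% = DMSO wells and 100% = marimastat wells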
Starred values were filed as active, the others as inactive.

Results for COc1ccc(NC(=O)Cc2coc3cc(C)c(C(C)C)cc23)cc1S(=O)(=O)N1CCOCC1 ?
rCAG RNA binder: 12; ADAM10 inh: 22*; AHR act: -1; proKLK7 act: 1; ADAM17 inh: 7; NR3A LBD binder: -4; ADAM10 confirm: 4; ADAM17 ctr: 1

Results for Oc1ccc(-c2csc(-c3cccnc3)n2)c(O)c1 ?
rCAG RNA binder: 7; ADAM10 inh: 4; AHR act: 4; proKLK7 act: -1; ADAM17 inh: -2; NR3A LBD binder: 3

What do the screens show for `COc1cc2c(cc1OC)C(c1ccccc1)N(C(=O)c1ccccc1F)CC2` (centres undefined)?
rCAG RNA binder: -7; ADAM10 inh: 21*; AHR act: 1; proKLK7 act: 0; ADAM17 inh: -1; NR3A LBD binder: -3; ADAM10 confirm: 1; ADAM17 ctr: 0

How did C/C=C/COC(=O)c1[nH]c2c(c1C)C(=O)CC(c1ccc(N(C)C)cc1)C2 (centres undefined) do in these assays?
rCAG RNA binder: 5; ADAM10 inh: 65*; AHR act: 17; proKLK7 act: 0; ADAM17 inh: 5; NR3A LBD binder: -8; ADAM10 confirm: 6; ADAM17 ctr: 1

Results for CCC(C)(C)NC(=O)C(c1ccccn1)N(C(=O)c1csnn1)c1ccc(C)cc1 (centres undefined) ?
rCAG RNA binder: -2; ADAM10 inh: 0; AHR act: 8; proKLK7 act: 1; ADAM17 inh: 1; NR3A LBD binder: 0

Results for COc1cccc(C=C2SC(=S)NC2=O)c1 ?
rCAG RNA binder: 6; ADAM10 inh: -8; proKLK7 act: 0; ADAM17 inh: 4; NR3A LBD binder: -14

Results for COCCN1Cc2cc(C(=O)OC)c3c(c2C1=O)c1cc(F)ccc1n3C(=O)c1ccccc1 ?
rCAG RNA binder: 7; ADAM10 inh: -20; proKLK7 act: 1; ADAM17 inh: -5

Results for COC(=O)[C@]12C[C@H](CC(=O)NCc3cccc(C(F)(F)F)c3)C(=O)N(Cc3ccc4c(c3)OCO4)C1=C[C@H](C(C)C)O[C@@H]2C1CC1 ?
rCAG RNA binder: 3; ADAM10 inh: 20*; proKLK7 act: 0; ADAM17 inh: 8; ADAM10 confirm: 7; ADAM17 ctr: 3

What do the screens show for `COc1ccc(/C=N/Nc2ccc(C(=O)O)cc2)cc1Br`?
rCAG RNA binder: 12; ADAM10 inh: 0; AHR act: -1; proKLK7 act: 1; ADAM17 inh: -1; NR3A LBD binder: 0

What do the screens show for `CCOP(=O)(OCC)C(NC(=O)Nc1ccc(Cl)c(Cl)c1)c1ccccc1` (centres undefined)?
rCAG RNA binder: 12; ADAM10 inh: 22*; AHR act: 9; proKLK7 act: 0; ADAM17 inh: 8; NR3A LBD binder: -3; ADAM10 confirm: 0; ADAM17 ctr: 1

Results for COc1ccc(C(C)(O)c2nc(-c3cccc(F)c3)cs2)cc1 (centres undefined) ?
rCAG RNA binder: 2; ADAM10 inh: 22*; proKLK7 act: 1; ADAM17 inh: 5; ADAM10 confirm: 3; ADAM17 ctr: 0

Results for COC(=O)[C@]12C[C@H](CC(=O)NCc3cccc4ccccc34)C(=O)N(Cc3ccco3)C1=C[C@H](COCc1ccccc1)O[C@@H]2C ?
rCAG RNA binder: 9; ADAM10 inh: 22*; proKLK7 act: 1; ADAM17 inh: 7; ADAM10 confirm: 6; ADAM17 ctr: 2

What do the screens show for `Nc1ccc(S(=O)(=O)N2CCCc3ccccc32)cc1`?
rCAG RNA binder: 5; ADAM10 inh: 24*; AHR act: 0; proKLK7 act: 0; ADAM17 inh: 4; NR3A LBD binder: 0; ADAM10 confirm: 0; ADAM17 ctr: 0

How did CCCNC(=O)c1cc(C2CCCCN2S(=O)(=O)c2ccccc2)on1 (centres undefined) do in these assays?
rCAG RNA binder: 7; ADAM10 inh: 84*; proKLK7 act: -1; ADAM17 inh: 3; ADAM10 confirm: 2; ADAM17 ctr: 1

What do the screens show for `O=C(c1ccc(N2CCOCC2)cc1[N+](=O)[O-])N1CCOCC1`?
rCAG RNA binder: -6; ADAM10 inh: 3; AHR act: 0; proKLK7 act: 0; ADAM17 inh: -7; NR3A LBD binder: -1

Results for O=S1(=O)c2ccc(N3CCSCC3)cc2Oc2ccccc2CN1Cc1cn(Cc2ccc(C(F)(F)F)cc2)nn1 ?
rCAG RNA binder: 12; ADAM10 inh: 20*; proKLK7 act: -1; ADAM17 inh: -1; ADAM10 confirm: 10; ADAM17 ctr: 3

Results for COc1ccc2nc(NC(=O)CNS(=O)(=O)c3cccs3)sc2c1 ?
rCAG RNA binder: 9; ADAM10 inh: 3; AHR act: 4; proKLK7 act: 1; ADAM17 inh: -2; NR3A LBD binder: 4

Results for CC(=O)Nc1ccc(-c2ccnc3c2CC(C)(C(=O)Nc2ccc(Cl)c(C(F)(F)F)c2)O3)cc1 (centres undefined) ?
rCAG RNA binder: 5; ADAM10 inh: 20*; proKLK7 act: 1; ADAM17 inh: 5; ADAM10 confirm: 9; ADAM17 ctr: 3

What do the screens show for `Cc1cc(SCC(=O)N/N=C/c2ccc(O)c(O)c2)c(C)cc1Br`?
rCAG RNA binder: 20; ADAM10 inh: 29*; AHR act: 3; proKLK7 act: 0; ADAM17 inh: 4; NR3A LBD binder: -6; ADAM10 confirm: 6; ADAM17 ctr: 2

What do the screens show for `O=S1(=O)N[C@@H](Cc2ccccc2)COc2cccc(NCCCN3CCOCC3)c21`?
rCAG RNA binder: -1; ADAM10 inh: -1; proKLK7 act: 0; ADAM17 inh: -3

How did O=C(NCCc1ccccc1)O[C@H]1CC[C@@]23CCCN2C(=O)CCC[C@H]3C1 do in these assays?
ADAM10 inh: -1; ADAM17 inh: -2

Results for OCC1COC(c2ccccc2)=N1 (centres undefined) ?
rCAG RNA binder: 1; ADAM10 inh: -3; proKLK7 act: 0; ADAM17 inh: -4

High-throughput results from PubChem.
